The values below come from PMC7819943, “Rice protein-binding microarrays: a tool to detect cis-acting elements near promoter regions in rice”.

Whole data set: some 39,000 sequences, median “fluorescence intensity (a.u.)” near 4,300, cut for the highest 2% near 39,000. For the sample, the highest values were picked, then their nearest neighbours and some sequences at random.

The target of the experiment is T1, OsSMF1 (Oryza sativa, UniProt Q6ZLB0 1-436).
T1 sequence: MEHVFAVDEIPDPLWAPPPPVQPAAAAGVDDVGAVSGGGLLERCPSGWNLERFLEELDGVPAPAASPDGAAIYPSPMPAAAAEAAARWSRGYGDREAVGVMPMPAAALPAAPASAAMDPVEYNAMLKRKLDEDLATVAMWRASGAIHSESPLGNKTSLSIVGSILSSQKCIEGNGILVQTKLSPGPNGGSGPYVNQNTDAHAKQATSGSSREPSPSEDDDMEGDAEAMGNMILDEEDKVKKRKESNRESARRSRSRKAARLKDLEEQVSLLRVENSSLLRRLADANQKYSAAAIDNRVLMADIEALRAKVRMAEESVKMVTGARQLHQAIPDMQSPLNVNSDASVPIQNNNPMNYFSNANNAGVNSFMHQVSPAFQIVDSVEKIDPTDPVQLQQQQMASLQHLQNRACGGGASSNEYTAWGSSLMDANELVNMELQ
Kind of experiment: protein-binding microarray (RPBM); PBS, 2% BSA, 51.3 ng/ul salmon testes DNA, 50 uM zinc acetate, 200 nM TF, 25 C, 1 h; high values mean tight binding. The following applies: protein: recombinant; tags: N-terminal polyhistidine and DsRed monomer fusion (pET32a); chain copies: 2; label: CyDye5-dUTP incorporated in the synthesized complementary strand; 3' TTTTT single-stranded linker to array surface; dsDNA, one strand shown. The gist of the method: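 A custom Agilent array was converted to double-stranded form by primer extension with Cy5-dUTP and blocked with 2% BSA. Protein at 200 nM in PBS with 2% BSA, salmon testes DNA and 50 µM zinc acetate was applied for 1 h at 25 °C, followed by washing. The proteins were polyhistidine–DsRed N-terminal fusions of transcription factors, expressed in E. coli BL21-CodonPlus and Ni–NTA-purified. The binding signal is per-feature fluorescence intensity (arbitrary units) from an Axon 4000B scanner.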
In the case of “GGGCGCACCTACAGCACCAAGTGTAACCAGAGCTTACACACGGAGTCACCTAGTGCAG”, the binding signal is 3420 fluorescence intensity (a.u.).
On to “GCTGCTCTCTCTCTCTCTCTCTCCCATCTCGTCCTCGCTTCGGAGTCACCTAGTGCAG”, for which the binding signal is 19400 fluorescence intensity (a.u.).
To “AATAATTTTCTCATTTTCTTTAACAGAAGATGACAATGCACGGAGTCACCTAGTGCAG” belongs 34800 fluorescence intensity (a.u.).
To “TCCTCCTCGTCGTCATCTCCAACTCCCTCCCGCTCCCTTCCGGAGTCACCTAGTGCAG” belongs 5660 fluorescence intensity (a.u.).
For the sequence “CATGCCAGGTCAGTCGGCATCCATGAAGACTGCACTGCACCGGAGTCACCTAGTGCAG”, the binding signal is 42600 fluorescence intensity (a.u.).
The same measure for “GCCGCCGCCGCCGGAGAAGATGATGGTGCCGCTGGATCCGCGGAGTCACCTAGTGCAG”: 43500 fluorescence intensity (a.u.); for “GACACCACCGCCGCCGCCGTCCTCGTCATCTCCAGATCGCCGGAGTCACCTAGTGCAG”: 9120 fluorescence intensity (a.u.); for “TGAATCTATACACTCTTCTATTCAGATTCGTTGTACTATGCGGAGTCACCTAGTGCAG”: 3870 fluorescence intensity (a.u.).
The same measure for “AGAGAGCAGTGGAGTGCTGTCAGCCGTTGGATGGCCATCCCGGAGTCACCTAGTGCAG”: 3400 fluorescence intensity (a.u.); for “AGGGAAAGATTCTAACAAATAAAGAAAAGAACAATGCAGCCGGAGTCACCTAGTGCAG”: 3260 fluorescence intensity (a.u.).
The same measure for “CCAGCATCTGACACATCCTTTCCTAGCTGATCGACTCCATCGGAGTCACCTAGTGCAG”: 3420 fluorescence intensity (a.u.); for “TAATTCCAAGCTTGTTTCACCGACCTGCCAAACTCGATTGCGGAGTCACCTAGTGCAG”: 3270 fluorescence intensity (a.u.); for “TAATAAGAGGCTGTAAGTCGGCTAAATGCTGAGGTGGAGGCGGAGTCACCTAGTGCAG”: 8660 fluorescence intensity (a.u.).
For the sequence “TAGCGCGGCTGCACAGTACAGTCCGACGTCACAGCTCACTCGGAGTCACCTAGTGCAG”, the binding signal was 49200 fluorescence intensity (a.u.).
To “CCCACCTGTGACTCAGCGAGCCGACTGCCACGTCAGACAACGGAGTCACCTAGTGCAG” belongs 34400 fluorescence intensity (a.u.); to “ATTGTTGACACTATGACTTTCTTACTTTGACCGCAATTTTCGGAGTCACCTAGTGCAG”, 3720 fluorescence intensity (a.u.); to “GACTCCCGCGTGCTCGCCGCGCCGCCCACCGTCACCGCCTCGGAGTCACCTAGTGCAG”, 3230 fluorescence intensity (a.u.).
To “GTTCGCGGGCCGCGAACGTCCACGTACTAGACGCCCCTCACGGAGTCACCTAGTGCAG” belongs 4050 fluorescence intensity (a.u.); to “TATAGTTGTGTACTAGTGTCACTCACGCCACCCGTCTCATCGGAGTCACCTAGTGCAG”, 3670 fluorescence intensity (a.u.); to “GAGAGAGAGAGGAGATAATAAAATACTCGATATTGAATTGCGGAGTCACCTAGTGCAG”, 42500 fluorescence intensity (a.u.).
For the sequence “CCATCGAATCCGGTTCGCGCGCAAGCAAAATCAGCAGCGTCGGAGTCACCTAGTGCAG”, the binding signal is 3830 fluorescence intensity (a.u.).
To “ACATAATTGTATTATGCAGAACCAAAGCAGGCCACGTGAGCGGAGTCACCTAGTGCAG” belongs 5470 fluorescence intensity (a.u.).
The same measure for “CTGAAAAGTTGTGTGTGTATGACATGTTGATGTGATGGAACGGAGTCACCTAGTGCAG”: 5180 fluorescence intensity (a.u.).
